A short description of assay [1]: qHTS assay to identify small molecule that activate the aryl hydrocarbon receptor (AhR) signaling pathway - cell viability counter screen (AID 743086). Further: nearly all actives have a fitted effect of over 45% in size. Further: potency means the concentration at half of the fitted maximal effect. The method in brief:
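HepG2-AhR-luc (HG2L7.5c1) cells, 4000/well, treated 24 h at 37 C with compound; viability measured as CellTiter-Fluor fluorescence after 30 min in the same wells as the luciferase read.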
(qHTS replaces the single test concentration by a dilution series.)

Assay [2] deals with Peroxisome proliferator-activated receptor gamma (Homo sapiens) (UniProt P37231). The assay is described as follows: qHTS assay to identify small molecule agonists of the peroxisome proliferator-activated receptor gamma (PPARg) signaling pathway (AID 743094; active means well fitted activation curve with a large enough effect in the signal ratio in the repeat runs, not every such curve was filed as active; the % refers to the signal ratio). Summed up: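 Fluorescence-based beta-lactamase readout in HEK293H PPARg UAS-bla cells after 17 h compound exposure (37C) and 1 h B/G FRET substrate incubation at room temperature.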
Sequence of Peroxisome proliferator-activated receptor gamma (Homo sapiens) (P37231 whole entry, looked up): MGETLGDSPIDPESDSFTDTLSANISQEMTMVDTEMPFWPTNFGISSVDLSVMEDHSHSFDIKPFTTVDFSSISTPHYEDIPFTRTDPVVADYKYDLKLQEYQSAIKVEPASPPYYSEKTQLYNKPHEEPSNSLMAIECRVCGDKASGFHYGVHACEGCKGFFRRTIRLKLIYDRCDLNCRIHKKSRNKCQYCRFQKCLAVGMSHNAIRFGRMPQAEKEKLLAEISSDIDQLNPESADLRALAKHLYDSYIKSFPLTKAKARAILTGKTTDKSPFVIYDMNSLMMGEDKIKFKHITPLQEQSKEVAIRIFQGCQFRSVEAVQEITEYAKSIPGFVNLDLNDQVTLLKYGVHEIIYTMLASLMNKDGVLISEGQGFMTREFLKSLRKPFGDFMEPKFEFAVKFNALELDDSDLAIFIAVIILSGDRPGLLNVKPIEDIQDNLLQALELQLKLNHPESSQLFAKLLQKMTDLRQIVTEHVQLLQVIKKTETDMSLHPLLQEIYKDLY

A short description of assay [3]: qHTS assay for small molecule agonists of the antioxidant response element (ARE) signaling pathway (AID 743202; active means well fitted activation curve with a large enough effect in the signal ratio in the repeat runs, not every such curve was filed as active; the % refers to the signal ratio; further: potency means the concentration at half of the fitted maximal effect). Summed up: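 HepG2 ARE-bla reporter line, 2,000 cells/well; 5 h preincubation 37 C/5% CO2; compound (DMSO) 16 h 37 C; B/G FRET substrate 2 h RT; fluorescence intensity.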
Assay [4] is described as follows: qHTS assay for small molecule activators of the heat shock response signaling pathway - cell viability counter screen (AID 743209). Further: nearly all actives have a fitted effect of over 50% in size. Further: potency means the concentration at half of the fitted maximal effect. Summed up: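 To flag cytotoxic compounds, HSE-bla HeLa cells plated at 1500 cells/well were dosed for 5 h at 37 C, followed by the reporter FRET read and then CellTiter-Glo, with luminescence recorded 30 min after reagent addition.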

Assay [5] in a line: qHTS assay for small molecule activators of the heat shock response signaling pathway (AID 743210; active means well fitted activation curve with a large enough effect in the signal ratio in the repeat runs, with a control signal flat, not every such curve was filed as active; the % refers to the signal ratio; further: series mostly up to about 63 µM). The method in brief: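 Beta-lactamase reporter read-out: FRET substrate fluorescence after 2.5 h at RT, following 5 h compound treatment at 37 C of HeLa cells carrying HSE-driven bla reporter; quantitative HTS format.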
The nature of assay [6]: qHTS assay to identify small molecule agonists of the peroxisome proliferator-activated receptor delta (PPARd) signaling pathway - cell viability counter screen (AID 743211). Further: nearly all actives have a fitted effect of over 55% in size. Further: potency means the concentration at half of the fitted maximal effect. The method in brief:
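Read-out: CellTiter-Glo luminescence, 30 min RT, measured in the same wells as the beta-lactamase reporter. Cells: GeneBLAzer PPAR delta UAS-bla HEK293H, 3000 cells/well, compound exposure 17 h at 37C.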

The target of assay [7] is Peroxisome proliferator-activated receptor delta (Homo sapiens) (UniProt Q03181). The assay is described as follows: qHTS assay to identify small molecule agonists of the peroxisome proliferator-activated receptor delta (PPARd) signaling pathway (AID 743212; calls by dose curve). The method in brief: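 Read-out: beta-lactamase FRET fluorescence after 2 h room-temperature incubation with LiveBLAzer B/G substrate. Cells were HEK293H carrying a UAS-bla reporter for PPARd, treated at 37 C with DMSO-dissolved compounds.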
Sequence of Peroxisome proliferator-activated receptor delta (Homo sapiens) (Q03181 whole entry, looked up): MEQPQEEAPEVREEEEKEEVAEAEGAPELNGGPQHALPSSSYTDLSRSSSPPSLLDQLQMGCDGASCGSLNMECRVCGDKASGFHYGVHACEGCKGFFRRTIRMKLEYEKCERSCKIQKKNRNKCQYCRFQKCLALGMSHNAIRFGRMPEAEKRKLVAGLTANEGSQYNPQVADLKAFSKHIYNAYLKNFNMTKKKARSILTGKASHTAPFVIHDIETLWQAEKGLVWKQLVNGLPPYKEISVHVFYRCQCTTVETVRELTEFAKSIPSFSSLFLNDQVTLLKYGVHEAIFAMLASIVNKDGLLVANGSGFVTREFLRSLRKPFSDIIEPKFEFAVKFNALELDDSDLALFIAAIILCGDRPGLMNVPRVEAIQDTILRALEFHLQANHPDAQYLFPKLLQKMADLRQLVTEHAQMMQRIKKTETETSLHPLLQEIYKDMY

For assay [8], the target named is Bile acid receptor (Homo sapiens) (UniProt Q96RI1). Put plainly: qHTS assay to identify small molecule antagonists of the farnesoid-X-receptor (FXR) signaling pathway (AID 743217; active means well fitted inhibition curve with a large enough effect in the signal ratio in the repeat runs, not every such curve was filed as active; the % refers to the signal ratio). Summed up:
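Quantitative HTS, beta-lactamase reporter format: FXR-UAS-bla HEK 293T cells co-treated 16 h at 37 °C with compounds and 50 uM final chenodeoxycholic acid, then read by B/G FRET fluorescence.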

The nature of assay [9]: qHTS assay to identify small molecule agonists of the vitamin D receptor (VDR) signaling pathway - cell viability counter screen (AID 743224). Further: nearly all actives have a fitted effect of over 50% in size. Further: potency means the concentration at half of the fitted maximal effect. Summed up:
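Counter screen for cytotoxicity: VDR-bla cells at 2,000 cells/well, 16 h compound exposure, then CellTiter-Glo luminescence after the beta-lactamase measurement.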

Assay [10] in a line: qHTS assay for small molecule agonists of the antioxidant response element (ARE) signaling pathway - cell viability counter screen (AID 743203; calls by dose curve; further: nearly all actives have a fitted effect of over 55% in size; further: potency means the concentration at half of the fitted maximal effect). Summed up:
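Parallel cytotoxicity read-out for the ARE-bla screen: HepG2 reporter cells, 16 hrs with compounds, then CellTiter-Glo luminescence.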

Assay [11] can be described thus: qHTS assay to identify small molecule antagonists of the peroxisome proliferator-activated receptor delta (PPARd) signaling pathway - cell viability counter screen (AID 743213). Further: nearly all actives have a fitted effect of over 50% in size. Further: potency means the concentration at half of the fitted maximal effect. Summed up:
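In this counter screen, HEK293H cells carrying a UAS-beta-lactamase reporter are co-treated with test compounds and 300 nM L165041 (final) for 17 h at 37 C; cell viability is quantified by CellTiter-Glo luminescence.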

Assay [12] deals with Peroxisome proliferator-activated receptor delta (Homo sapiens) (UniProt Q03181). Put plainly: qHTS assay to identify small molecule antagonists of the peroxisome proliferator-activated receptor delta (PPARd) signaling pathway (AID 743215; active means well fitted inhibition curve with a large enough effect in the signal ratio in the repeat runs, not every such curve was filed as active; the % refers to the signal ratio;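 further: cells stimulated with agonist L165041 at 300 nM final during compound exposure; series mostly up to about 62 µM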). Summed up: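 Screen format: qHTS, antagonist mode. HEK293H PPARd-bla cells received compound and 300 nM L165041 (final), 17 h, 37 C. Beta-lactamase detected via FRET substrate fluorescence, 2 h, room temperature.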

The nature of assay [13]: qHTS assay to identify small molecule agonists of the farnesoid-X-receptor (FXR) signaling pathway - cell viability counter screen (AID 743218). Further: nearly all actives have a fitted effect of over 45% in size. Further: potency means the concentration at half of the fitted maximal effect. The method in brief: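 Same-well cytotoxicity check on FXR-UAS-bla HEK 293T cells: 5 h attachment, 16 h compound at 37 C, CellTiter-Glo luminescence read at room temperature after 30 min.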
A short description of assay [14]: qHTS assay to identify small molecule antagonists of the farnesoid-X-receptor (FXR) signaling pathway - cell viability counter screen (AID 743221; active means well fitted cell-killing curve with a large enough effect in the repeat runs, not every such curve was filed as active; further: nearly all actives have a fitted effect of over 50% in size; further: potency means the concentration at half of the fitted maximal effect). Summed up: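 HEK 293T FXR-bla cells, 5 h pre-incubation; compound + CDCA 50 uM final, 16 h, 37 C; beta-lactamase FRET read first, then CellTiter-Glo luminescence, 30 min RT.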
Assay [15] is described as follows: qHTS assay to identify small molecule antagonists of the peroxisome proliferator-activated receptor gamma (PPARg) signaling pathway - cell viability counter screen (AID 743194). Further: nearly all actives have a fitted effect of over 55% in size. Further: potency means the concentration at half of the fitted maximal effect. The method in brief:
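Cytotoxicity counter screen in PPARg-bla HEK293H cells, same wells as reporter assay. Compounds plus 50 nM rosiglitazone (final) for 17 h at 37 C, then viability read by CellTiter-Glo luminescence.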

Assay [16] deals with Peroxisome proliferator-activated receptor gamma (Homo sapiens) (UniProt P37231). Put plainly: qHTS assay to identify small molecule antagonists of the peroxisome proliferator-activated receptor gamma (PPARg) signaling pathway (AID 743191; calls by dose curve; further: series mostly up to about 63 µM; nearly all actives have a fitted effect of over 30% in size). Summed up:
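GeneBLAzer PPARg UAS-bla HEK293H cells, 5 h post-plating, exposed to compounds 17 h at 37C. LiveBLAzer B/G FRET substrate added for 1 h at room temperature; beta-lactamase reporter read by fluorescence intensity.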

For assay [17], the target named is Vitamin D3 receptor (Homo sapiens) (UniProt P11473). Put plainly: qHTS assay to identify small molecule agonists of the vitamin D receptor (VDR) signaling pathway (AID 743222; calls by dose curve). The method in brief: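 Using LiveBLAzer B/G FRET detection, agonism was scored in VDR-bla cells exposed overnight (16 h, 37C) to DMSO-dissolved compounds; substrate incubation was 2 h at room temperature.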
Sequence of Vitamin D3 receptor (Homo sapiens) (P11473 whole entry, looked up): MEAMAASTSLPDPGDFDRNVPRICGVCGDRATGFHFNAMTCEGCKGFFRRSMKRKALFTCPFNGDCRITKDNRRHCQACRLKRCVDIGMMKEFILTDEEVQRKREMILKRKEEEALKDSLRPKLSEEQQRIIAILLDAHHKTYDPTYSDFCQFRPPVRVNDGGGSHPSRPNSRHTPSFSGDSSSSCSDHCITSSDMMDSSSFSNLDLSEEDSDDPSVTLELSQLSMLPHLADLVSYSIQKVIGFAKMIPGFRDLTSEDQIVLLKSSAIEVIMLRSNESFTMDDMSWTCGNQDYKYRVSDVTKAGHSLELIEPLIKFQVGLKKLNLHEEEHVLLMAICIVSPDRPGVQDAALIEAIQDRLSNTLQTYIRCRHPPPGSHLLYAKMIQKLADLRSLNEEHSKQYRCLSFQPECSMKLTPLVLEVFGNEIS

In assay [18] the target is Bile acid receptor (Homo sapiens) (UniProt Q96RI1). The assay is described as follows: qHTS assay to identify small molecule agonists of the farnesoid-X-receptor (FXR) signaling pathway (AID 743220; active means well fitted activation curve with a large enough effect in the signal ratio in the repeat runs, not every such curve was filed as active; the % refers to the signal ratio). The method in brief:
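FXR-UAS-bla HEK 293T cells carrying a UAS-driven beta-lactamase reporter were plated for 5 h at 37C/5% CO2, then exposed to DMSO-dissolved Tox21 10K compounds for 16 h at 37C. A LiveBLAzer B/G FRET substrate was loaded for 2 h at room temperature before fluorescence reading.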

In assay [19] the target is Vitamin D3 receptor (Homo sapiens) (UniProt P11473). Put plainly: qHTS assay to identify small molecule antagonists of the vitamin D receptor (VDR) signaling pathway (AID 743223; active means well fitted inhibition curve with a large enough effect in the signal ratio in the repeat runs, not every such curve was filed as active; the % refers to the signal ratio). Summed up:
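Beta-lactamase reporter read-out: FRET substrate fluorescence after 2 h at room temperature, following 16 h exposure of VDR-bla cells to test compound plus 3 nM (final) 1alpha,25-dihydroxyvitamin D3 agonist at 37C.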

A short description of assay [20]: qHTS assay to identify small molecule antagonists of the vitamin D receptor (VDR) signaling pathway - cell viability counter screen (AID 743225). Further: nearly all actives have a fitted effect of over 50% in size. Further: potency means the concentration at half of the fitted maximal effect. Summed up:
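Viability counter screen run in the same wells as the beta-lactamase reporter assay: HEK 293T VDR-UAS-bla cells, 16 h compound exposure at 37C with 3 nM (final) 1-alpha,25-dihydroxyvitamin D3. CellTiter-Glo luminescence, 30 min, room temperature.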

Several values for one entry are separate records, joined by “and”; a condition that tells them apart may be missing. Equal entries are not always repeated. Results filed as inconclusive are left out. A structure can be active in one record and inactive in another. Activity calls are given as the source filed them. Unless noted, the call rests on the fitted dose curve; in most records, active means well fitted curve in the direction sought with a large enough effect in the repeat runs; inconclusive means weak or mixed curves; inactive means no such curve, though single readings can be large; an effect the other way counts as inactive or inconclusive.

Sequence of Bile acid receptor (Homo sapiens) (Q96RI1 whole entry, looked up): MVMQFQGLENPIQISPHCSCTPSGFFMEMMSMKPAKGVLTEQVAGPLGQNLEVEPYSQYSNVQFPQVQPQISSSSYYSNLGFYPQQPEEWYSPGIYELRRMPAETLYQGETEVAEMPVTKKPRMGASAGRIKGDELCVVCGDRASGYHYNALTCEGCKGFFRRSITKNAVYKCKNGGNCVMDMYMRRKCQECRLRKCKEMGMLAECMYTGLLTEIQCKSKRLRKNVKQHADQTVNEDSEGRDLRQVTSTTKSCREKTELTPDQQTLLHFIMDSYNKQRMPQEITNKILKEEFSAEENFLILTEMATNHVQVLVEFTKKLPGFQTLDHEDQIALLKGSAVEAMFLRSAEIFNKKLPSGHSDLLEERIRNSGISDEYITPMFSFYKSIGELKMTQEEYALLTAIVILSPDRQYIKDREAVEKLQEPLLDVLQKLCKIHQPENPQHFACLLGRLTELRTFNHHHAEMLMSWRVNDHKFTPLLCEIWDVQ

For `CC(=O)Oc1ccccc1C(=O)Nc1ncc([N+](=O)[O-])s1`, the Potency entry was “inactive and 17.6 µM (active)” in assay [1]; 1.19 µM (active) in assay [4]; 12.6 µM (active) in assay [9]. The Potency entry in assay [2], in [3], in assay [5], in assay [6] and in assay [8] was “inactive” in each case. Besides, the compound was classed as inactive in assay [7].
With `Cn1cnc([N+](=O)[O-])c1Sc1ncnc2nc[nH]c12`, the Potency result in [2], in assay [4], in assay [11], in [12], in assay [13] and in assay [14] was “inactive” each time. The Potency in assay [3] was 8.41 µM (active); in assay [10], 0.382 µM (active). Further, the result in [7] was inactive.
As for `CN(C)C(=N)N=C(N)N`, the Potency entry in assay [1], in [15], in assay [3], in [10], in assay [4] and in assay [6] was “inactive” each time. The Potency entry in [11], in assay [13], in [14] and in assay [9] was “inactive” each time.
For the compound `Nc1ncn([C@@H]2O[C@H](CO)[C@@H](O)[C@H]2O)c(=O)n1`, the Potency in [1] was 5.31 µM (active); in assay [3] it was 1.54 µM (active) and 2.66 µM (active). The Potency entry in assay [16], in [15], in assay [10], in [4], in assay [5] and in assay [11] was “inactive” in each case. In addition, the Potency entry in assay [13], in assay [14] and in [9] was “inactive” each time. The result in assay [7] and in assay [17] was inactive.
Take `c1ccc2c(c1)c1cccc3ccc4cccc2c4c31`: the Potency result in [1], in assay [15], in assay [10], in assay [4], in assay [5] and in [6] was “inactive” each time. For the same compound, the Potency result in [11], in assay [12], in [8], in [13], in assay [14] and in assay [9] was “inactive” in each case. In addition, the Potency result in [20] was “inactive”. For the same compound, the Potency in assay [3] is 60.7 µM (active). Besides, the compound was called inactive in [7], in assay [18], in [17] and in [19].
For `Nc1ncnc2nc[nH]c12`, the Potency entry in [1], in assay [2], in [3], in assay [4], in assay [5] and in [6] was “inactive” throughout. Also, the Potency entry in [11], in assay [12], in [8], in assay [13], in assay [14] and in assay [9] was “inactive” each time. The result in assay [7], in assay [18], in assay [17] and in [19] was inactive.
Regarding `Oc1ccc(O)cc1`, the Potency result in assay [1], in assay [10], in [4], in assay [5], in assay [11] and in assay [12] was “inactive” in each case. For the same compound, the Potency result in [13], in assay [14], in assay [9] and in assay [20] was “inactive” in each case. The compound was called inactive in [7].
For `COc1cc([C@@H]2c3cc4c(cc3[C@H](O)[C@H]3COC(=O)[C@H]23)OCO4)cc(OC)c1OC`, the Potency entry in assay [1], in assay [16], in assay [15], in [10], in assay [4] and in [5] was “inactive” each time. The Potency entry in [6], in assay [12], in assay [13], in assay [14], in [9] and in [20] was “inactive” throughout. Also, in assay [17], the result was inactive.
On to `c1ccncc1`, for which the Potency entry in [1], in assay [2], in [3], in [10], in assay [4] and in assay [5] was “inactive” throughout. In addition, the Potency result in [11], in [13], in assay [14], in assay [9] and in assay [20] was “inactive” throughout. The result in [17] was inactive.
Turning to `Nc1ccc(Nc2ccccc2)cc1`, the Potency entry in assay [2], in assay [16], in assay [15], in assay [10], in assay [4] and in assay [5] was “inactive” in each case. Also, the Potency entry in assay [11], in assay [13], in [14] and in assay [9] was “inactive” each time.
For the compound `C/C=C/C(=O)O`, the Potency entry in assay [1], in assay [3], in [10], in [4], in [5] and in assay [6] was “inactive” throughout. Also, the Potency entry in assay [11], in [13], in assay [14], in assay [9] and in assay [20] was “inactive” in each case. In addition, the call in assay [17] and in assay [19] was inactive.
`CN(C)CCC=C1c2ccccc2CCc2ccccc21`: the Potency was 48.6 µM (active) in [1]; 43.7 µM (active) and 38.9 µM (active) and 29.8 µM (active) in assay [6]; 24.5 µM (active) in [11]; 49 µM (active) and 19.5 µM (active) in assay [13]; 43.7 µM (active) and 29.8 µM (active) in assay [14]; 49 µM (active) and 21.9 µM (active) in [9]. Moreover, the Potency in assay [20] was 21.9 µM (active) and 49 µM (active) and inactive. Also, the Potency result in assay [16], in [10], in assay [4], in [5], in [12] and in [8] was “inactive” throughout. Besides, the outcome in assay [7], in [18], in assay [17] and in assay [19] was inactive.
`CCCCc1oc2ccccc2c1C(=O)c1cc(I)c(OCCN(CC)CC)c(I)c1`: the Potency entry in assay [1] and in assay [4] was “inactive” throughout. Moreover, the Potency is 13.9 µM (active) in assay [15]; 34.6 µM (active) in assay [10]; 15.6 µM (active) and 23.7 µM (active) in assay [11]; 34.9 µM (active) and 18.8 µM (active) in [13]; 34.9 µM (active) and 29.8 µM (active) in assay [14]; 15.6 µM (active) and 26.6 µM (active) in assay [9]. Also, the compound was classed as inactive in [18] and in assay [19].

The values are drawn from PubChem BioAssay (Tox21).
